The supplement of paper PMC13094657
± gives the standard deviation of the averaged measurements.

How the values were obtained:
[1] = test system: MDA-MB-231; assay: cell viability relative to vehicle unstimulated control (fraction); higher = more viable cells; settings: pre-treatment time: 18 h then 24 h IFNg/TNF
[2] = test system: MDA-MB-231; assay: kynurenine production, fold change vs DMSO IFNg/TNF control; higher = more kynurenine produced (less inhibition); settings: pre-treatment time: 18 h then 24 h IFNg/TNF
In short: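 After trichloroacetic acid and p-dimethylaminobenzaldehyde treatment, supernatants were read at 492 nm, with 0–100 μM standards. These came from MDA-MB-231 cells (7 × 10^4/well, 96-well plates) pre-treated 18 h with natural products in 0.1% DMSO and then exposed 24 h to IFNγ (1 U/ml) and TNF (6.25 ng/ml) at 37°C. Values for kynurenine production are fold changes over same-plate cytokine-stimulated vehicle wells, averaged over duplicate plates in the first screening round.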
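Wherever cell viability relative to vehicle unstimulated control is given: viability of the cells left after supernatant collection, read with Deep Blue dye added for 4 h, as absorbance at 570 nm minus 600 nm.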

SMILES	cell viability [1]	kynurenine production [2]
COc1cc2ccc(=O)oc2cc1O[C@@H]1O[C@H](CO)[C@@H](O)[C@H](O)[C@H]1O [Scopolin] (compound dose: 10 uM)	1.015 ± 0.0034	1.22 ± 0.16
C[C@H]1[C@H](C)CC[C@]2(C(=O)O[C@@H]3O[C@H](CO[C@@H]4O[C@H](CO)[C@@H](O[C@@H]5O[C@H](C)[C@H](O)[C@@H](O)[C@H]5O)[C@H](O)[C@H]4O)[C@@H](O)[C@H](O)[C@H]3O)CC[C@]3(C)C(=CC[C@@H]4[C@@]5(C)C[C@@H](O)[C@H](O)[C@@](C)(CO)[C@@H]5CC[C@]43C)[C@H]12 [Asiaticoside] (compound dose: 10 uM)	0.831 ± 0.1	0.85 ± 0.17
C=C1CCC[C@]2(C)C[C@@H]3OC(=O)C(C)=C3C[C@@H]12 [Atractylenolide II] (compound dose: 10 uM)	1.03 ± 0.018	1.06 ± 0.041
CC(=O)O[C@@]1(C)C[C@@H](O)[C@]2(O)C=CO[C@@H](O[C@@H]3O[C@H](CO)[C@@H](O)[C@H](O)[C@H]3O)[C@@H]21 [8-O-Acetylharpagide] (compound dose: 10 uM)	0.9 ± 0.067	0.906 ± 0.076
COC(=O)C1=C2CCOC3=C2C2=C1C(=O)[C@@H]1C[C@H]4N(C[C@@H](CC3)[C@@]24C)C[C@H]1C [Daphnicyclidin D] (compound dose: 10 uM)	0.948 ± 0.076	0.831 ± 0.18
COC(=O)[C@@H]1C[C@@]23C4=C(CC[C@@H]5CN6C[C@@H](C)[C@@H](C[C@@H](OC(C)=O)[C@@]52COC(C)=O)[C@]63O)CC[C@@H]41 [Yuzurimine] (compound dose: 10 uM)	1.04 ± 0.029	0.756 ± 0.07
CC1=CC[C@@H](C(C)(C)O)CC1 [α-Terpineol] (compound dose: 10 uM)	1.02 ± 0.059	0.896 ± 0.0054
CC(=O)OC1COC(OC2CCC34CC35CCC3(C)C(C6(C)CCC(C(C)(C)O)O6)C(O)CC3(C)C5CC(OC3OC(CO)C(O)C(O)C3O)C4C2(C)C)C(OC(C)=O)C1O (stereo not drawn) [Isoastragaloside I] (compound dose: 10 uM)	0.983 ± 0.0057	0.925 ± 0.059
CC1(C)[C@@H](O[C@H]2O[C@H](C(=O)O)[C@@H](O)[C@H](O)[C@H]2O[C@@H]2O[C@H](C(=O)O)[C@@H](O)[C@H](O)[C@H]2O)CC[C@]2(C)[C@H]3C(=O)C=C4[C@@H]5C[C@@](C)(C(=O)O)CC[C@]5(C)CC[C@@]4(C)[C@]3(C)CC[C@@H]12 [Ammonium glycyrrhizinate] (compound dose: 10 uM)	0.952 ± 0.033	0.801 ± 0.2
C[C@@H]1CC[C@H]2C(C)(C)[C@H]3C[C@@]12CC[C@@]3(C)O [Cedrol] (compound dose: 10 uM)	0.977 ± 0.06	1.06 ± 0.019
C=C1C(=O)O[C@H]2C[C@H](C)C(/C=C/C(C)=O)=CC[C@H]12 [Xanthatin] (compound dose: 10 uM)	0.66 ± 0.18	0.13 ± 0.042
C=C(C)[C@@H]1CC[C@]2(C(=O)O)CC[C@]3(C)[C@H](CC[C@@H]4[C@@]5(C)CC[C@H](OC(=O)CC(C)(C)C(=O)O)C(C)(C)[C@@H]5CC[C@]43C)[C@@H]12 [Bevirimat] (compound dose: 10 uM)	1.018 ± 0.0069	0.778 ± 0.15
O=C(O)c1cccnc1 [Nicotinic acid] (compound dose: 10 uM)	0.917 ± 0.043	0.945 ± 0.13
CC1=CC[C@@H](C(C)(C)O)CC1 [(-)-α-terpineol] (compound dose: 10 uM)	0.979 ± 0.044	0.913 ± 0.057
C=C1CC[C@@H]2[C@](C)(CO)[C@H](O)CC[C@@]2(C)[C@H]1C/C=C1\C=COC1=O [Dehydroandrographolide] (compound dose: 10 uM)	0.984 ± 0.032	0.754 ± 0.058
C[C@H](CC(=O)C[C@@H](C)[C@H]1C[C@H](O)[C@@]2(C)C3=C(C(=O)C[C@]12C)[C@@]1(C)CCC(=O)C(C)(C)[C@@H]1C[C@@H]3O)C(=O)O [Ganoderic acid A] (compound dose: 10 uM)	0.889 ± 0.073	0.857 ± 0.073
COc1ccc(C[C@H]2COC(=O)[C@]2(O)Cc2ccc(O[C@@H]3O[C@H](CO)[C@@H](O)[C@H](O)[C@H]3O)c(OC)c2)cc1OC [Tracheloside] (compound dose: 10 uM)	0.8831 ± 0.0055	0.824 ± 0.11
CC(C)=CCC[C@](C)(O)[C@H]1CC[C@]2(C)[C@@H]1[C@H](O)C[C@@H]1[C@@]3(C)CC[C@H](O)C(C)(C)[C@@H]3[C@@H](O[C@@H]3O[C@H](CO)[C@@H](O)[C@H](O)[C@H]3O[C@@H]3OC[C@@H](O)[C@H](O)[C@H]3O)C[C@]12C [Notoginsenoside R2] (compound dose: 10 uM)	1.04 ± 0.031	1.24 ± 0.12
CC(C)=CC/C=C(\C)[C@H]1CC[C@]2(C)[C@@H]1[C@H](O)C[C@@H]1[C@@]3(C)CC[C@H](O[C@@H]4O[C@H](CO)[C@@H](O)[C@H](O)[C@H]4O[C@@H]4O[C@H](CO)[C@@H](O)[C@H](O)[C@H]4O)C(C)(C)[C@@H]3CC[C@]12C [Ginsenoside Rg5] (compound dose: 10 uM)	0.906 ± 0.032	0.876 ± 0.12
